Source: PubChem (National Center for Advancing Translational Sciences (NCATS))
HCV inh – qHTS Assay for Inhibitors of Hepatitis C Virus (HCV). 340,000 compounds, 3.4% hits. Huh7.5.1 HCVcc-Cre infection, luciferase reporter, 44 h. Potency, µM (top dose mostly 41.8 µM), most hits filed as inhibitors. AID 651820, 2012; active = well fitted inhibition curve with a large enough effect; inconclusive = small, poorly fitted or top-dose-only effect, or another doubt; inactive = no such curve, though single readings can be large or run the other way
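HCVcc-Cre virus at an moi near 0.5 was added right after compound to cells cultured 4 h from seeding (1,000 cells/well). Luciferase activity was determined 44 h later, 15 min after substrate addition at RT.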
FMDV inh – High Throughput Screening for Foot and Mouth Disease Virus Antivirals; AID 1159524, 2015; Potency, µM (titrated, usually from 57.9 µM), usual class: inhibitors; FMDV antiviral cell-based qHTS; 410,000 compounds, 1.2% hits; calls by dose curve; tested in HEK293T cells; note: read-out not given here; nearly all actives have a fitted effect of over 45% in size
Vaccinia Venus – qHTS for Stage-Specific Inhibitors of Vaccinia Orthopoxvirus: Venus Reporter Primary qHTS; Vaccinia virus Venus reporter expression, fluorescence; 330,000 compounds, 0.46% hits; AID 720580, 2013; Potency, µM (highest dose often 36.5 µM), most hits filed as inhibitors; calls by dose curve; tested in A549 cells; note: nearly all actives have a fitted effect of over 30% in size
HCMV antiviral – qHTS Assay for inhibitors of the human cytomegalovirus (HCMV) | 410,000 compounds, 4.5% hits | HFF cells, HCMV-luciferase reporter, 72 h; hits give low values | activity change, negative = inhibition, % at 57.5 µM; in the data active = activity change below about -60%; inconclusive = no clear call, values can overlap the other calls; inactive = above about -39%
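After 16 h attachment at 37C, HFF cells received test compound and HCMV-luciferase (1 PFU/cell); reporter luminescence read 72 h later, data normalized against buffer-only and known inhibitor Salinomycin.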
Vaccinia mCherry – qHTS for Stage-Specific Inhibitors of Vaccinia Orthopoxvirus: mCherry Reporter Primary qHTS; Vaccinia virus mCherry reporter infection, fluorescence; Potency, µM (doses to about 36.5 µM), usual class: inhibitors; 310,000 compounds, 0.63% hits; calls by dose curve; tested in A549 cells; note: nearly all actives have a fitted effect of over 35% in size
Of the large screens only hits and unclear results are named; the others gave an inactive call; ! = a repeat was not active. Sampled rows, rich in hits. Any-hit rate of the full collection: about 7.3%.

C#Cc1ccc(NC(=O)C2(C)CCN2C(=O)Cc2ccc(C(C)(C)C)cc2)cc1 (configuration not stated)	FMDV inh inconclusive, HCMV antiviral -83 (no result: HCV inh)
O=c1oc2cc(Oc3c([N+](=O)[O-])cc(C(F)(F)F)cc3[N+](=O)[O-])ccc2c2c1CCCC2	HCV inh 3.16µM, FMDV inh inconclusive (no result: Vaccinia Venus, Vaccinia mCherry)
COc1ccc(/C=C\c2onc(C)c2S(=O)(=O)N2CCC(C(=O)Nc3ccc(Cl)cc3)CC2)cc1	FMDV inh inconclusive (no result: HCV inh)
CN(C)c1ccc(C=NC2CCc3ccccc32)cc1 (configuration not stated)	none (no result: HCV inh, FMDV inh, HCMV antiviral)
Cc1ccc2nc(N(CCCN(C)C)C(=O)c3ccc(S(=O)(=O)N4CCc5ccccc5C4)cc3)sc2c1	HCV inh inconclusive, FMDV inh inconclusive, Vaccinia Venus inconclusive, HCMV antiviral -103, Vaccinia mCherry inconclusive
CC1=CC2C(C(O)CC3(C)C2CC(C)C32OCOC23COCO3)C2(C)C/C(=C\O)C(=O)C=C12 (configuration not stated)	HCV inh inconclusive, FMDV inh 40µM, Vaccinia Venus 13µM, HCMV antiviral -99, Vaccinia mCherry inconclusive
c1ccc(COc2ncnc3c2ncn3CCCN2CCN(Cc3cccc4ccccc34)CC2)cc1	FMDV inh 28µM, Vaccinia Venus 11µM, Vaccinia mCherry 10µM (no result: HCV inh)
Clc1ccc(-c2cccs2)nn1	none
CC1(Cc2ccc(OC(F)(F)F)cc2)C(=O)Nc2ccc(S(=O)(=O)NC3CCCCC3)cc21 (configuration not stated)	Vaccinia Venus inconclusive, HCMV antiviral -99.0, Vaccinia mCherry inconclusive (no result: HCV inh)
COc1ccc(NC(=O)CC2C(=O)N(c3ccc(C)cc3)C(=O)N2C2CCCC2)cc1 (configuration not stated)	none (no result: HCV inh)
Cc1ccccc1Oc1ncnc(N)c1[N+](=O)[O-]	none
Cc1cc(C)n2c(Nc3ccccc3)c(-c3ccc(C)o3)nc2n1	none (no result: HCV inh, FMDV inh, HCMV antiviral)
COc1ccc(-n2c(C)cc(C(=O)COC(=O)c3ccc(O)cc3O)c2C)cc1	HCV inh 10µM, HCMV antiviral -81 (no result: Vaccinia Venus, Vaccinia mCherry)
CN1CC(c2ccccc2)C2(SC(=S)N(Cc3ccco3)C2=O)C12C(=O)Nc1ccccc12 (configuration not stated)	HCV inh 7.1µM, FMDV inh inconclusive, HCMV antiviral -101 (no result: Vaccinia Venus, Vaccinia mCherry)
COC(=O)c1cn(-c2ccccc2)nc1-c1ccc(OC)cc1	HCV inh 13µM
O=S(=O)(c1cccc(-c2csc(-c3cccnc3)n2)c1)N1CCOCC1	HCV inh inconclusive, HCMV antiviral inconclusive
Cc1ccc2c(c1)C(=O)OC(C(=O)Nc1ccccc1C(=O)O)C2 (configuration not stated)	none (no result: HCV inh)
COc1ccc(/C=C2\SC(=S)N(CCCC(=O)Nc3ccc(C(=O)O)cc3)C2=O)cc1OC	none
COc1ccc(-c2noc(N3CCC(C(=O)N4CCN(c5ccccc5OC)CC4)CC3)n2)cc1	HCMV antiviral -77 (no result: HCV inh)
CCOC(=O)c1c(-c2ccc(-c3ccccc3)cc2)csc1NC(=O)CNCCN(C)C	HCV inh 5.62µM, Vaccinia Venus inconclusive, HCMV antiviral -100.3, Vaccinia mCherry 10µM
COc1cc(/C=C/c2ccc3cccc(OC)c3n2)c(O)c([N+](=O)[O-])c1	HCV inh inconclusive (no result: Vaccinia Venus, Vaccinia mCherry)
CN(C)c1ncc2nc(-c3cccc(C#N)c3)c(=O)n(C[C@H]3CCCO3)c2n1	none (no result: HCV inh, Vaccinia Venus, HCMV antiviral, Vaccinia mCherry)
O=S(=O)(c1ccc(Cl)cc1)N1CCCc2ccccc21	HCV inh inconclusive (no result: Vaccinia Venus, Vaccinia mCherry)
Cc1ccc(N=C2NC(=O)S/C2=C\c2ccco2)cc1	HCV inh inconclusive (no result: Vaccinia Venus, Vaccinia mCherry)
COc1ccc(C(=O)NCCn2cc(SCc3cc(C)ccc3C)c3ccccc32)cc1	FMDV inh inconclusive (no result: HCV inh)
COc1cc([N+](=O)[O-])ccc1NC(=O)N1CCC2(CC1)Nc1ccccc1-n1cccc12	none (no result: HCV inh)
Cc1cc(C2(c3ccc(O)c(C)c3)C(=O)Nc3ccccc32)ccc1O	FMDV inh inconclusive, Vaccinia Venus inconclusive, HCMV antiviral -79.6 (no result: Vaccinia mCherry)
CN(N=O)C(=O)N[C@@H]1[C@@H](O)[C@H](O)[C@@H](CO)O[C@@H]1O	none (no result: HCV inh, FMDV inh, Vaccinia Venus, Vaccinia mCherry)
Cc1cccn2c(=O)c3cc(C(=O)NCCN4CCOCC4)c(=N)n(CCc4ccccc4)c3nc12	HCV inh inconclusive, HCMV antiviral -85
CC(C)(C)OC(=O)N1CCC(c2c(C(=O)N3CCN(c4ccccn4)CC3)cnn2-c2cccc(F)c2)CC1	none (no result: HCV inh)
COc1cc2c(C(=O)N3CCN(c4ccccc4)CC3)c(C)oc2cc1Br	HCV inh inconclusive, FMDV inh 20µM, Vaccinia Venus inconclusive, Vaccinia mCherry inconclusive
COc1ccc2c(c1)C(=O)CC2	none (no result: HCV inh, FMDV inh, HCMV antiviral)
Cc1ccsc1CN(C(=O)c1oc2cc(Br)ccc2c1C)C1CCS(=O)(=O)C1 (configuration not stated)	none (no result: HCV inh)
COCOc1cc(O)c2c(=O)c(OCOC)c(-c3ccc(OCOC)c(OCOC)c3)oc2c1	HCMV antiviral -71
O=C(CSc1nc2c([nH]c3ccccc32)c(=O)n1-c1ccccc1)Nc1cccc(C(F)(F)F)c1	HCMV antiviral inconclusive (no result: HCV inh)
COc1ccc(C2NC(=O)C(C#N)=C(S)N2c2ccc(C)cc2)cc1OC (configuration not stated)	HCMV antiviral -65.1 (no result: Vaccinia Venus, Vaccinia mCherry)
Cc1ccc2cccc(OCC(=O)Nc3cccc(S(=O)(=O)N4CCCC4)c3)c2n1	HCV inh 5.6µM, FMDV inh 40µM
Cc1ccc(-c2cnc(C3CC3)o2)cc1S(=O)(=O)Nc1cccc(C#N)c1	HCMV antiviral -84 (no result: HCV inh)
Cc1cc(C)c2nc(SC3CCOC3=O)cc(C)c2c1 (configuration not stated)	none
NC(Cc1ccc(C(F)(F)F)cc1)c1csc(NC(=O)Nc2ccccc2)n1 (configuration not stated)	Vaccinia Venus 10µM, Vaccinia mCherry inconclusive (no result: HCV inh)
c1ccc(-c2nc(N3CCCCCC3)c3ccccc3n2)nc1	HCV inh 1.58µM, FMDV inh 25.1µM, Vaccinia Venus 5.01µM, HCMV antiviral -99.0 (no result: Vaccinia mCherry)
NC(=O)CC(NC(=O)Cc1cccc2ccccc12)c1ccc(NC2CC3CCC2C3)c([N+](=O)[O-])c1 (configuration not stated)	HCV inh 11µM, Vaccinia mCherry inconclusive
COc1ccc(NC(=O)CCCS(=O)(=O)c2nc(-c3ccccc3OC)cc(C(F)(F)F)n2)c(OC)c1	none (no result: HCV inh)
COc1ccccc1NC(=O)CSc1ncc2c(n1)-c1cc(Cl)ccc1N(Cc1ccccc1)S2(=O)=O	none (no result: HCV inh)
CCOC(=O)C1=C(CS(=O)(=O)c2ccc(F)c(C)c2)NC(=O)NC1c1ccccc1OC (configuration not stated)	none (no result: HCV inh)
COc1ccc(C(=O)Nc2cc(C(C)C)c(O)c(S(=O)(=O)c3ccc(OC)cc3)c2C)cc1	HCMV antiviral -104 (no result: HCV inh)
CC1CCN(c2ccc(-c3cccs3)nn2)CC1	FMDV inh 7.94µM, HCMV antiviral -66.1
COc1cccc(-c2nnc(SCC(=O)N3CCCC3=O)n2-c2ccccc2)c1	none (no result: FMDV inh)
NC(CCc1ccccc1)c1csc(NC(=O)Nc2cccc(C(F)(F)F)c2)n1 (configuration not stated)	Vaccinia Venus inconclusive, HCMV antiviral -98.1, Vaccinia mCherry inconclusive (no result: HCV inh)
O=C1C=C[C@]23OCC[C@@]2(c2ccccc2)CCCC3=C1	none (no result: HCV inh, FMDV inh, Vaccinia Venus, Vaccinia mCherry)
CCCn1cc(S(=O)(=O)c2cc(C)ccc2C)c(=O)c2cc(F)c(N3CCCCCC3)cc21	Vaccinia Venus inconclusive, Vaccinia mCherry inconclusive (no result: HCV inh)
COc1ccc(-n2c(CN3CCN(c4ccccc4)CC3)nc3ccc([N+](=O)[O-])cc3c2=O)c(OC)c1	HCMV antiviral -78.5
